# In all, about 33,000 sequences were measured (“E-score (-0.5 to 0.5)”: median about -0.011, highest 2% from about 0.28 on). The full list was thinned out, with the highest values kept by preference.
# Biological target: T1, Gcr1 (UniProt P07261)
# T1 sequence: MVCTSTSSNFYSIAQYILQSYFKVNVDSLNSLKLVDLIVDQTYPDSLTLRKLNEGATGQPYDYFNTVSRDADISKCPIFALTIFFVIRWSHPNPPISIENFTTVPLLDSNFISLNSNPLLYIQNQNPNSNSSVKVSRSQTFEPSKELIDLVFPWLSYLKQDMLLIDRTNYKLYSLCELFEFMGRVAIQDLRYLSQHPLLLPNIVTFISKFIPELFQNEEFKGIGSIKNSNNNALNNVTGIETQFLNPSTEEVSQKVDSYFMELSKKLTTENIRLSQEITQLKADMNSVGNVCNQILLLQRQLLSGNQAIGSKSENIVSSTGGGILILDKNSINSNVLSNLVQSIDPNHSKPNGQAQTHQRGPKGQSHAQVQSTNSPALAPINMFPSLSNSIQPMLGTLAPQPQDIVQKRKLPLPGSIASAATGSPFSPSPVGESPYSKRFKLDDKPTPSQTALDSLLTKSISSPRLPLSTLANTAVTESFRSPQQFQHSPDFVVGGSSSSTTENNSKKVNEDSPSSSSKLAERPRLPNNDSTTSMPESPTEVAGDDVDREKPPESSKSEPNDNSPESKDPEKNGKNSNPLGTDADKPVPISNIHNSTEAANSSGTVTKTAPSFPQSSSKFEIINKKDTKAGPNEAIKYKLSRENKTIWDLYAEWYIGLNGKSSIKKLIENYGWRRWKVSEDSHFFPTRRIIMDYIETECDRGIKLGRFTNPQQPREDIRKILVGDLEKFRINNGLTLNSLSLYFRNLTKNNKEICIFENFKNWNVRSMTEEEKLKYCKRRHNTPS
# Assay: PBM E-score (8-mer binding enrichment) (E-score (-0.5 to 0.5)); higher = stronger / more preferred TF binding
# Settings: protein concentration: 100 nM; construct: GST-full length
# Protocol: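 Universal 'all 10-mer' protein binding microarrays (Agilent AMADID 015681) probed with GST-tagged S. cerevisiae TFs (full-length or DBD) made by in vitro transcription/translation (PURExpress), about 100-200 nM. Bound TF was detected with fluorescent anti-GST. Each ungapped 8-mer (which stands for itself and its reverse complement) is scored by the PBM enrichment score (E-score), a modified Wilcoxon-Mann-Whitney statistic from -0.5 to +0.5, computed with the Universal PBM Analysis Suite. Scale: above 0.35 generally sequence-specific binding.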
row,Sequence,PBM E-score
1,AGTGCCGA,-0.0356
2,ATTAAAAA,0.332
3,AGCAGGAC,-0.0439
4,AGAAGCAG,0.174
5,CCACAAAA,0.282
6,GTCGGCAA,0.0614
7,AACAGACC,-0.179
8,GGTTAACC,-0.194
9,TACCGGAA,0.341
10,GGTCTGGA,0.0233
11,TCCACTCA,0.189
12,ATAGTAGA,0.191
13,AGTCAGCG,0.0668
14,GAAGCGTC,0.268
15,CGGCAGCC,0.382
16,AGTCCCGG,0.108
17,AAATCGTT,-0.0365
18,ATCCCCAA,0.0543
19,GCAGGAAC,-0.0184
20,ACATCCCC,0.0757
21,ACATTGCT,0.0699
22,GCGTCCCA,0.282
23,ACCCAAAT,0.233
24,GAAGAAGA,0.183
25,GTATCCCA,0.339

row,Sequence,PBM E-score
1,GAGATCCC,0.0362
2,ACGAGAGG,-0.238
3,CCGGTTCG,-0.0186
4,CATCTTGG,-0.102
5,CGGGCCGC,0.0123
6,AGCAGCTG,0.311
7,CAGGAAGG,0.184
8,ACGAATCC,0.288
9,TCGTATAA,0.286
10,GCACGCCC,-0.122
11,CAAAGTGG,0.00098
12,AGCAAACT,0.0882
13,ATATTCCG,0.131
14,ATAGGTCG,0.0752
15,GCAGCTGC,0.249
16,GCGCAGCC,0.292
17,CCAAACAA,0.213
18,AGGGTGCA,-0.0715
19,CTGGATAC,0.135
20,TCCAAACA,0.135
21,CATGCCTC,-0.101
22,CAAGTGGC,0.146
23,AGGCAACC,0.0186
24,TCCACAAA,0.288
25,GTACCTAC,-0.0043

row,Sequence,PBM E-score
1,CCCCTCAA,-0.118
2,AGGGACCC,-0.0366
3,ACTCTTCT,0.0323
4,ACAGCTTC,0.345
5,AAATGGTT,0.0753
6,CACCAAAG,0.047
7,AGTAGCAC,0.287
8,CTTCCTCA,0.264
9,CGGGCAGC,0.309
10,CTCCACAA,0.0774
11,AAGTTCAA,0.0288
12,ACTCTAAC,0.00366
13,CTGGAAAC,0.196
14,GGGCACAC,-0.0584
15,ATCAGCGG,0.00888
16,CCGGTATA,0.191
17,GATTCCAA,0.416
18,AGAATCCT,0.252
19,CAACTTCG,0.107
20,AACATCCG,0.164
21,TCGGGACA,-0.0131
22,AGAAGCCT,0.273
23,ATAGTGGA,0.376
24,CGACATTC,-0.0306
25,CGACGCCG,0.349

row,Sequence,PBM E-score
1,AGAAAGGA,-0.143
2,ATTTCGGG,0.0915
3,CCGGCTTC,0.358
4,ACTTCCCA,0.0658
5,ACTAACCA,0.117
6,AGGAATCA,0.144
7,CTGCTACA,0.0929
8,CTCCGCAA,0.0291
9,GGATTCAC,0.159
10,CCTTTTCA,-0.164
11,AAGAATCC,0.391
12,CAGCACCA,0.277
13,GCCAAGAA,0.124
14,AAGCATCA,-0.0253
15,ACGGCACG,-0.0602
16,ACCGGAGG,-0.09
17,AGAAGCCA,0.362
18,GCACCCAA,0.303
19,ATGGATAG,-0.00601
20,GAGCATCA,-0.0695
21,CGGATGTC,0.0736
22,TACCGTGA,0.0127
23,CACTTCCC,0.0585
24,AGGGAGCC,0.296
25,GGTGAGGA,-0.0681

row,Sequence,PBM E-score
1,CCTTTCAG,-0.117
2,AGGTTGCA,0.125
3,TTATGGAA,0.163
4,AAGTTCCT,0.163
5,ACTCAATA,0.156
6,CTCTATTA,0.154
7,CACTTGAG,0.00447
8,AAGATCCT,0.0935
9,AACTACTA,0.288
10,ATTTGGGG,0.23
11,GCGTCTCC,0.317
12,AAGCATCG,0.0291
13,GGTCGAGA,-0.0372
14,AGGTATCA,0.0276
15,AGTCTATG,-0.147
16,CAGCACCC,0.277
17,GTAGTGGA,0.285
18,AATGCCGA,-0.178
19,ACGCTGAT,-0.0742
20,AATCGCAA,0.0343
21,CCGACCCA,-0.0324
22,ATAGTAGG,0.051
23,CTTAGATA,0.0548
24,AGTGGCTA,-0.0284
25,GGATATCC,-0.206

row,Sequence,PBM E-score
1,ACCCGGCA,0.125
2,CACGCTGC,0.236
3,CCCGCTTA,0.161
4,ACATCTAC,-0.0726
5,AAATCCAA,0.142
6,TACTTCCA,0.121
7,CGCGCCGA,0.0709
8,CGTGGATC,0.00349
9,AGTTGAAT,-0.0577
10,AGTCTACG,-0.0187
11,AGCTTCAT,0.0447
12,AAGGATGT,0.0399
13,ACTGGACG,0.303
14,AACCCTGT,-0.0296
15,AGGGTTCC,0.312
16,AATGGAAT,0.301
17,CGCTTCCC,0.273
18,GTCACTAA,0.107
19,GATTCGCC,0.0655
20,CCCGGACG,-0.0526
21,CCGGAACA,-0.0359
22,ACGCATCG,-0.00937
23,GGTGTGAA,-0.0292
24,GAGCAGCC,0.217
25,CCAGCAGC,0.272

row,Sequence,PBM E-score
1,GAGTTTCA,-0.0957
2,AGGGAAAA,0.108
3,GGACGTCC,0.291
4,GGTTTGGA,0.115
5,GCCCGCCC,0.0747
6,CAGGAAGA,0.0842
7,AATACTGA,0.0152
8,CGATGCCG,0.145
9,CGAACCAA,-0.0751
10,CCTAGGTC,-0.17
11,ACTATAGA,0.0257
12,CGTGGAAA,0.0989
13,CAAGTTCG,-0.0211
14,AGGCCGCG,0.0497
15,AGTCCTCG,-0.0287
16,GGAAGTTA,0.339
17,AATAGTGG,0.425
18,AGCACGCT,-0.123
19,AGGAATGG,0.0654
20,AGCAACCT,0.316
21,CGTATAAC,0.269
22,GATGCCAA,0.351
23,GACCACTA,0.179

# Source: the supplement of paper PMC3334620
